Assay [1] is described as follows: ATG_TAL_CIS: Attagene CIS-FACTORIAL HepG2 Assay for human TAL Basal Promoter (AID 2282966; active means hit-call score of the fitted dose curve at least 0.9, where 1 is the maximum; inactive means score below 0.9;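 further: background control endpoint measuring basal TAL promoter reporter mRNA not a specific factor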). The following applies: HepG2 Attagene cis-factorial TAL promoter reporter; actives raise or lower the signal. The method in brief: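 Endogenous transcription-factor activity is sensed in HepG2 cells through transfected cis-promoter reporter constructs. After 24 h dosing, reporter transcripts are quantified by RT-PCR and capillary electrophoresis. Gain or loss of signal is fitted relative to DMSO.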

Assay [2] is described as follows: ATG_TGFb_CIS: Attagene CIS-FACTORIAL HepG2 Assay for human Transforming Growth Factor (TGF) (AID 2282967; active means hit-call score of the fitted dose curve at least 0.9, where 1 is the maximum; inactive means score below 0.9). The settings on record: HepG2 Attagene CIS TGFb reporter, mRNA transcription; actives raise or lower the signal. The gist of the method:
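Liver HepG2 line, cis-factorial reporter panel, 24 h dosing. Quantitation: RT-PCR products labeled with 6-FAM, cut with HpaI, resolved by capillary electrophoresis; DMSO-referenced bidirectional analysis.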

The nature of assay [3]: ATG_VDRE_CIS: Attagene CIS-FACTORIAL HepG2 Assay for human Vitamin D Receptor Element (VDRE) (AID 2282968; active means hit-call score of the fitted dose curve at least 0.9, where 1 is the maximum; inactive means score below 0.9). The following applies: HepG2 VDRE cis-reporter transcription, actives raise or lower the signal. The method in brief: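 Transfected HepG2 reporter cells, chemical treatment 24 h. RNA isolated, cDNA amplified with reporter-specific primers, products analysed by capillary electrophoresis. Endpoint fitted in both directions versus DMSO.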

Assay [4] has as its target Nuclear receptor subfamily 1 group I member 3 (Homo sapiens) (UniProt Q14994). Nature of the assay: ATG_CAR_TRANS: Attagene TRANS-FACTORIAL HepG2 Assay for human Constitutive Androstane Receptor (CAR) (AID 2282969).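 Further: activators raise reporter mRNA above DMSO so AC50 marks induction.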 The following applies: HepG2 Attagene TRANS-FACTORIAL CAR reporter. The gist of the method: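 Steps: transient transfection of HepG2 with multiple GAL4-UAS reporter units; 24 h compound incubation; RNA isolation, RT-PCR, 6-FAM primer extension, HpaI digest; capillary electrophoresis. Gain-of-signal relative to DMSO negative control.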

Assay [5] concerns the target Steroid hormone receptor ERR1 (Homo sapiens) (UniProt P11474). In words: ATG_ERRa_TRANS: Attagene TRANS-FACTORIAL HepG2 Assay for human Estrogen-Related Receptor alpha (ERRa) (AID 2282971). The settings on record: HepG2 Attagene TRANS reporter, ERRa transactivation. The gist of the method:
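HepG2 cells were transiently transfected with multiple GAL4-UAS reporter units, then dosed with compound for 24 h. Total RNA was reverse-transcribed, reporter cDNA PCR-amplified and fluorescently labelled, and fragments resolved by capillary electrophoresis; induction was compared with DMSO.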

In assay [6] the target is X-box-binding protein 1 (Homo sapiens) (UniProt P17861). In words: ATG_Xbp1_CIS: Attagene CIS-FACTORIAL HepG2 Assay for human X-box Binding Protein 1 (XBP1) (AID 2282972; active means hit-call score of the fitted dose curve at least 0.9, where 1 is the maximum; inactive means score below 0.9). The settings on record: HepG2 XBP1 cis-element reporter, Attagene multiplex; actives raise or lower the signal. The method in brief:
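Human hepatoma HepG2, cis-element reporter system, 24 h treatment; mRNA quantified by RT-PCR/CE fluorescence; fit relative to DMSO.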

Assay [7] in a line: ATG_GAL4_TRANS: Attagene TRANS-FACTORIAL HepG2 Assay for GAL4 (Internal Marker) (AID 2282976). The settings on record: HepG2 Attagene TRANS GAL4 internal marker reporter. The method in brief: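 Fluorescence from capillary electrophoresis of labelled RT-PCR products quantifies reporter mRNA induction after 24 h dosing of HepG2 cells carrying transfected GAL4-UAS reporter transcription units. Vehicle DMSO serves as baseline.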

In assay [8] the target is Bile acid receptor (Homo sapiens) (UniProt Q96RI1). Nature of the assay: ATG_FXR_TRANS: Attagene TRANS-FACTORIAL HepG2 Assay for Farnesoid X Receptor (FXR) (AID 2282979).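 Further: hits raise reporter mRNA above DMSO so AC50 marks FXR activation.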 The settings on record: HepG2 Attagene TRANS FXR-GAL4 reporter transcription. The method in brief:
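Chimeric FXR-GAL4 activity in transiently transfected human HepG2 liver cells is scored as induction of reporter mRNA after 24 h of dosing. Detection uses RT-PCR with fluorescent labelling and capillary electrophoresis, with DMSO serving as baseline.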

Assay [9] has as its target Oxysterols receptor LXR-alpha (Homo sapiens) (UniProt Q13133). In words: ATG_LXRa_TRANS: Attagene TRANS-FACTORIAL HepG2 Assay for human Liver X Receptor alpha (LXRa) (AID 2282980). The settings on record: HepG2 Attagene TRANS reporter, LXRa transactivation. The gist of the method: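 Transient HepG2 transfectants, 24 h dosing, RT-PCR/CE mRNA reporter quantitation; gain-of-signal vs DMSO.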

Assay [10] deals with Oxysterols receptor LXR-beta (Homo sapiens) (UniProt P55055). Nature of the assay: ATG_LXRb_TRANS: Attagene TRANS-FACTORIAL HepG2 Assay for human Liver X Receptor beta (LXRb) (AID 2282981). The following applies: HepG2 Attagene TRANS GAL4-LXRb reporter, mRNA. The gist of the method: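 Liver-derived HepG2 cells transfected with Gal4-responsive reporters were dosed for 24 h. Activation was scored as rise in reporter mRNA, by RT-PCR and capillary electrophoresis, above DMSO baseline.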
Chain of Oxysterols receptor LXR-beta (Homo sapiens) (P55055 whole entry, looked up, the tested form may be a part): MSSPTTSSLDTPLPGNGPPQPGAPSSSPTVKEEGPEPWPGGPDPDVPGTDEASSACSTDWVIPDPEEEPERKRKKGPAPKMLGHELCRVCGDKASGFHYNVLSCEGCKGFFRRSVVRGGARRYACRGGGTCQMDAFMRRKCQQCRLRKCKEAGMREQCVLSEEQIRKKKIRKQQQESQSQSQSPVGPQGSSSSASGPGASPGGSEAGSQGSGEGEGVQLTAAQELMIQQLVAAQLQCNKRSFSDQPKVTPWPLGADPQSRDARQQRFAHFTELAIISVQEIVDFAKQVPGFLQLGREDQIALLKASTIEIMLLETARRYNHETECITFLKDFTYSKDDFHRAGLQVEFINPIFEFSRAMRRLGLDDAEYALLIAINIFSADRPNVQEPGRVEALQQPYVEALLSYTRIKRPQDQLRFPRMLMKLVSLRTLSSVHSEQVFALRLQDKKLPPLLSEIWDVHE

Assay [11] deals with Hepatocyte nuclear factor 4-alpha (Homo sapiens) (UniProt P41235). Nature of the assay: ATG_HNF4a_TRANS: Attagene TRANS-FACTORIAL HepG2 Assay for human Hepatocyte Nuclear Factor 4 alpha (HNF4a) (AID 2282982). The settings on record: HepG2 HNF4a transactivation reporter, mRNA readout. The method in brief:
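Using HepG2 liver cells transfected with GAL4-UAS reporter units, chemical-induced mRNA increases were assessed after 24 hours. Fluorescent RT-PCR fragments were separated by capillary electrophoresis and compared with DMSO negative controls.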

The nature of assay [12]: ATG_M_06_TRANS: Attagene TRANS-FACTORIAL HepG2 Assay for M06 Transcription Factor (Internal Marker) (AID 2282983).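 Further: reporter transcript level by RT-PCR then capillary electrophoresis fluorescence.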 The following applies: HepG2 Attagene TRANS M06 internal marker reporter. The method in brief:
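Human liver HepG2 cells bearing transiently transfected chimeric NR-GAL4 reporter units were treated with chemicals for 24 h. Total RNA was reverse-transcribed, reporter sequences amplified and labelled, then quantified by capillary electrophoresis. Activity was fitted upward relative to DMSO.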

For assay [13], the target named is Transcriptional activator Myb (Homo sapiens) (UniProt P10242). In words: ATG_Myb_CIS: Attagene CIS-FACTORIAL HepG2 Assay for human Myeloblastosis (Myb) Proto-Oncogene Transcription Factor (AID 2282986; active means hit-call score of the fitted dose curve at least 0.9, where 1 is the maximum; inactive means score below 0.9). The settings on record: HepG2 Attagene CIS-FACTORIAL Myb reporter transcription; actives raise or lower the signal. The method in brief: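 Steps: transfect HepG2 with cis-regulated reporter units; dose with chemical for 24 h; isolate RNA, reverse-transcribe, PCR-amplify and FAM-label reporter sequences; digest with HpaI; resolve by capillary electrophoresis. Activity fitted in both directions relative to DMSO.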
Chain of Transcriptional activator Myb (Homo sapiens) (P10242 whole entry, looked up): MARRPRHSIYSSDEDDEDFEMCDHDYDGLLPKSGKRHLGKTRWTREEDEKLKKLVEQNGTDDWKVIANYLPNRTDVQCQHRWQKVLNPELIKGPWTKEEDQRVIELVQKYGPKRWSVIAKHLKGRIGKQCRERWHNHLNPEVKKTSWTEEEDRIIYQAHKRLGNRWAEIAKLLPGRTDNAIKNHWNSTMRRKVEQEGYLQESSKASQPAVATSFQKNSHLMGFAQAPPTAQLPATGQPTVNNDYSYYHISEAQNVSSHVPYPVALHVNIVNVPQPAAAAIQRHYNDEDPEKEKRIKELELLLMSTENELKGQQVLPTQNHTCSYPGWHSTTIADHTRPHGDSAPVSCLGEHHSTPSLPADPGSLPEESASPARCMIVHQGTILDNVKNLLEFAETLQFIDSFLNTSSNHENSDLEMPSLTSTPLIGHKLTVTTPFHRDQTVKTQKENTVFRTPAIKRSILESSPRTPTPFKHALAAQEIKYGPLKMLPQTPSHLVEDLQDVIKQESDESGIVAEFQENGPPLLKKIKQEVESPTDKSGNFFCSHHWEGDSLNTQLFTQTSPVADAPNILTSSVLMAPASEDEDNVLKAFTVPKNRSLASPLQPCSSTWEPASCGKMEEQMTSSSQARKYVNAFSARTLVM

Assay [14] deals with Nuclear respiratory factor 1 (Homo sapiens) (UniProt Q16656). In words: ATG_NRF1_CIS: Attagene CIS-FACTORIAL HepG2 Assay for human Nuclear Respiratory Factor 1 (NRF1) Orphan Gene (AID 2282987; active means hit-call score of the fitted dose curve at least 0.9, where 1 is the maximum; inactive means score below 0.9). The following applies: HepG2 NRF1 cis-element reporter, Attagene multiplex; actives raise or lower the signal. The gist of the method: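 Fluorescence intensity of labelled reporter cDNA fragments, resolved by capillary electrophoresis, served as readout for NRF1 cis-element activity. Transiently transfected HepG2 cells were dosed for 24 hours; activity in either direction was fitted against DMSO negative control.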
Chain of Nuclear respiratory factor 1 (Homo sapiens) (Q16656 whole entry, looked up, the tested form may be a part): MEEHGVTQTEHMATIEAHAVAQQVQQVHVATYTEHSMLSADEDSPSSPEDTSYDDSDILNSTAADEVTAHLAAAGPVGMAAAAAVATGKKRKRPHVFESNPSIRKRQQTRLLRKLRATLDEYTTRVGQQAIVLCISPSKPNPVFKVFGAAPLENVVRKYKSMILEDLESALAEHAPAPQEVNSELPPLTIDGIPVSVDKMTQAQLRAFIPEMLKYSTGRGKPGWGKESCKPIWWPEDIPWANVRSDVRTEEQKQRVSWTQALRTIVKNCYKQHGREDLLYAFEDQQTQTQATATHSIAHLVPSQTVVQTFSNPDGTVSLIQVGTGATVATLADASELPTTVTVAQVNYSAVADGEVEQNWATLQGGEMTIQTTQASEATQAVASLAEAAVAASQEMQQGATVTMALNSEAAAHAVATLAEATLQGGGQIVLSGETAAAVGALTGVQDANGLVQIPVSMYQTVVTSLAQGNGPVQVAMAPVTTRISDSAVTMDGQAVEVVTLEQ

Assay [15] has as its target Estrogen receptor (Homo sapiens) (UniProt P03372). In words: ATG_ERa_TRANS: Attagene TRANS-FACTORIAL HepG2 Assay for human Estrogen Receptor alpha (ERa) (AID 2282970). The settings on record: HepG2 Attagene TRANS ERa GAL4 reporter, mRNA. The gist of the method: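 Transfected HepG2 cells carrying GAL4-UAS-driven reporter units were dosed for 24 hours. Total RNA was reverse-transcribed, reporter sequences PCR-amplified, FAM-labelled, HpaI-digested and resolved by capillary electrophoresis. Increases over DMSO control defined activity.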

In assay [16] the target is Glucocorticoid receptor (Homo sapiens) (UniProt P04150). In words: ATG_GR_TRANS: Attagene TRANS-FACTORIAL HepG2 Assay for human Glucocorticoid Receptor (GR) (AID 2282978).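 Further: activators score as hits since higher reporter transcript over DMSO is fitted.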 The settings on record: HepG2 Attagene TRANS GR reporter, mRNA transcription. The method in brief: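 In this trans-factorial format, exogenous NR-GAL4 chimeric proteins in transfected HepG2 cells regulate GAL4-UAS reporter transcription. After 24 h treatment, reporter mRNA induction relative to DMSO is read by RT-PCR and capillary electrophoresis.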
Chain of Glucocorticoid receptor (Homo sapiens) (P04150 whole entry, looked up, the tested form may be a part): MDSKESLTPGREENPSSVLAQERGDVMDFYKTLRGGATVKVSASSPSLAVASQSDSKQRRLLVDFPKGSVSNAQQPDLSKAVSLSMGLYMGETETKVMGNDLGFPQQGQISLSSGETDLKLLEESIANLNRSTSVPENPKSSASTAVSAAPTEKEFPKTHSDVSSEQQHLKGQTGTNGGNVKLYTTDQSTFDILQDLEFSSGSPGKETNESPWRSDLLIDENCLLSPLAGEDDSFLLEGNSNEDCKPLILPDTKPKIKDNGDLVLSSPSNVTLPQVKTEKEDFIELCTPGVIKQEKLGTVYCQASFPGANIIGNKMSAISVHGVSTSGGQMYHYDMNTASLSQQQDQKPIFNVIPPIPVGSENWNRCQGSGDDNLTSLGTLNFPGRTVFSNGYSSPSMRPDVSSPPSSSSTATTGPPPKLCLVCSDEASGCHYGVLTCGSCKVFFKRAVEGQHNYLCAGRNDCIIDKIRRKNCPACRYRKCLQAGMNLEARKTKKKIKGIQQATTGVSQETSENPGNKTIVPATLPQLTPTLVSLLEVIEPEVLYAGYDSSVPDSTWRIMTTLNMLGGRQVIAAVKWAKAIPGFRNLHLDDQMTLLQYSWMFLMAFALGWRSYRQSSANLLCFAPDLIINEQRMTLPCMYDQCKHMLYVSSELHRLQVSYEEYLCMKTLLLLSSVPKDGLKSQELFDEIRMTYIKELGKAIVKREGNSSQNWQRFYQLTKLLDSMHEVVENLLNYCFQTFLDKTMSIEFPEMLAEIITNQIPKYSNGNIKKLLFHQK

Assay [17] is described as follows: ATG_M_32_TRANS: Attagene TRANS-FACTORIAL HepG2 Assay for M32 Transcription Factor (Internal Marker) (AID 2282984).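 Further: transcript level of a background control reporter unit measured by RT-PCR and capillary electrophoresis.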 The following applies: HepG2 Attagene TRANS M32 internal marker reporter. The gist of the method:
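Fluorescence-detected mRNA induction, HepG2 liver cells, 24 h after dosing. Multiple GAL4-UAS reporter units introduced by transient transfection; background-control endpoint analysed for gain of signal against DMSO.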

In assay [18] the target is Nuclear receptor subfamily 4 group A member 2 (Homo sapiens) (UniProt P43354). Nature of the assay: ATG_NURR1_TRANS: Attagene TRANS-FACTORIAL HepG2 Assay for human Nuclear Receptor Related Protein 1 (NURR1) (AID 2282985). The settings on record: HepG2 Attagene TRANS reporter, mRNA readout. The method in brief:
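Chimeric NR-Gal4 proteins were expressed in human HepG2 cells bearing GAL4-UAS reporter units, and induced reporter mRNA was quantified 24 h post-dosing by RT-PCR and capillary electrophoresis.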

Assay [19] in a line: ATG_M_19_TRANS: Attagene TRANS-FACTORIAL HepG2 Assay for M19 Transcription Factor (Internal Marker) (AID 2282974). The following applies: HepG2 Attagene TRANS-FACTORIAL M19 internal marker reporter. The method in brief: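 Cells: human HepG2, transiently transfected with multiplexed reporter transcription units. Exposure: 24 h. Detection: RT-PCR of reporter mRNA with capillary electrophoresis. Analysis: gain-of-signal vs DMSO.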

Consider 7 compounds from PubChem BioAssay (EPA / NIEHS).

SMILES strings stand for the structures. Results filed as inconclusive are left out. More than one record can exist for a structure, and the calls need not agree. Calls of active or inactive are those of the source. How the source made its calls, unless noted: active means hit-call score of the fitted dose curve at least 0.9, where 1 is the maximum; inconclusive means response in the unintended direction; inactive means score below 0.9.

Chain of Bile acid receptor (Homo sapiens) (Q96RI1 whole entry, looked up, the tested form may be a part): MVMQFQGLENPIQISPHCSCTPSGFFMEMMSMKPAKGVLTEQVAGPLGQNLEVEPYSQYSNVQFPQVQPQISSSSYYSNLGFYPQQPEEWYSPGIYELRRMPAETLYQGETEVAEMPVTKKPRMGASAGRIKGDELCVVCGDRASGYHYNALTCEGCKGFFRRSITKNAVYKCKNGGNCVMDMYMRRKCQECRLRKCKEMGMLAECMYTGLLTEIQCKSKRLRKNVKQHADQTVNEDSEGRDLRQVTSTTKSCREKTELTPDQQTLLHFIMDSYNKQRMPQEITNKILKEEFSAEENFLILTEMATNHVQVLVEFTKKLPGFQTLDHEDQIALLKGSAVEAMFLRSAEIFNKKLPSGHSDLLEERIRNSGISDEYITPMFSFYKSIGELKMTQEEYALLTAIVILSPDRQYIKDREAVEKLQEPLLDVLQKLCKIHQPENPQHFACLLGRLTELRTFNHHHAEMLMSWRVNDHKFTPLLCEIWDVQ
Chain of X-box-binding protein 1 (Homo sapiens) (P17861 whole entry, looked up): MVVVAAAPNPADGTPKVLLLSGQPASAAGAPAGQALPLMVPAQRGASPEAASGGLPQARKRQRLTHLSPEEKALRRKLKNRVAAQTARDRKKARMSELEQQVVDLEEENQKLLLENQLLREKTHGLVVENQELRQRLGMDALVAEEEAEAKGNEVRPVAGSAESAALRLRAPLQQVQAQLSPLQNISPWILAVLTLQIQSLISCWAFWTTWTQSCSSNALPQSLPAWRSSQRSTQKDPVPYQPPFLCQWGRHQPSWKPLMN
Chain of Estrogen receptor (Homo sapiens) (P03372 whole entry, looked up, the tested form may be a part): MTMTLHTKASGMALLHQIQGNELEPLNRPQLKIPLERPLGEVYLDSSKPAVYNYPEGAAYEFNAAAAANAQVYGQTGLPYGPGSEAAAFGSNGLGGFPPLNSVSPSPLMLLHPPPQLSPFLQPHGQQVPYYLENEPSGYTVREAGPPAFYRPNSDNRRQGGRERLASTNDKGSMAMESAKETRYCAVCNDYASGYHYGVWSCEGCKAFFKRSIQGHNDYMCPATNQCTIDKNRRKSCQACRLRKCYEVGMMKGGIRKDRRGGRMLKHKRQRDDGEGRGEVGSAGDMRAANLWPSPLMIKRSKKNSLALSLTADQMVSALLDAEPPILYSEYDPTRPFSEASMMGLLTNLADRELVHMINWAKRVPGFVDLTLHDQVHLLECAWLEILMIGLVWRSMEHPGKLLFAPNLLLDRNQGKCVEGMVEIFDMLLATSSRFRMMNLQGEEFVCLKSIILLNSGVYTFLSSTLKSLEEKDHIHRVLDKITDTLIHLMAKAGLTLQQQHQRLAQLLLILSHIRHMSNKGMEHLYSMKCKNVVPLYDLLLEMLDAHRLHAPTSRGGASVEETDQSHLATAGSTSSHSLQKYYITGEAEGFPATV
Chain of Steroid hormone receptor ERR1 (Homo sapiens) (P11474 whole entry, looked up, the tested form may be a part): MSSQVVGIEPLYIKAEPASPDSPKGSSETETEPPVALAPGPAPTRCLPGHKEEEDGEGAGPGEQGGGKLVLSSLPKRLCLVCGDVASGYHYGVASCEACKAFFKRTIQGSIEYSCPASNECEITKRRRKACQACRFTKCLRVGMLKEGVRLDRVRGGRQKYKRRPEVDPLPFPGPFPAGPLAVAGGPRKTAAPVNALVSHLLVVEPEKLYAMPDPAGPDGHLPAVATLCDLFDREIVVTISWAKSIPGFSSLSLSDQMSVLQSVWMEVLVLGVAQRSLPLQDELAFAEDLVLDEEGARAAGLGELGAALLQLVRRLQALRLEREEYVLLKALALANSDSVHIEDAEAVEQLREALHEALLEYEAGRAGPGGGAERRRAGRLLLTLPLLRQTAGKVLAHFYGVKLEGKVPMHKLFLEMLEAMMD
Chain of Hepatocyte nuclear factor 4-alpha (Homo sapiens) (P41235 whole entry, looked up, the tested form may be a part): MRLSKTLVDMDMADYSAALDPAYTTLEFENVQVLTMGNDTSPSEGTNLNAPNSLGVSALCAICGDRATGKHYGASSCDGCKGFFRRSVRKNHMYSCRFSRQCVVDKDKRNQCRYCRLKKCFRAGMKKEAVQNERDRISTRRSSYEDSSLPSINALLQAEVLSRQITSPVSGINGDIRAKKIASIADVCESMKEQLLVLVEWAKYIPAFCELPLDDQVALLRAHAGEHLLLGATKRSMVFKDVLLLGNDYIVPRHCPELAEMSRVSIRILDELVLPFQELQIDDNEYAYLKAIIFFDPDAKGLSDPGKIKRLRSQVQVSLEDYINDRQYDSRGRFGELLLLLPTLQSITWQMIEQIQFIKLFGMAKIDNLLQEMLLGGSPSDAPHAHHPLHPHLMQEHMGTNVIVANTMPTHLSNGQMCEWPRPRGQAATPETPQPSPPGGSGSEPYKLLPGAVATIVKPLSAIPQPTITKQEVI
Chain of Nuclear receptor subfamily 1 group I member 3 (Homo sapiens) (Q14994 whole entry, looked up, the tested form may be a part): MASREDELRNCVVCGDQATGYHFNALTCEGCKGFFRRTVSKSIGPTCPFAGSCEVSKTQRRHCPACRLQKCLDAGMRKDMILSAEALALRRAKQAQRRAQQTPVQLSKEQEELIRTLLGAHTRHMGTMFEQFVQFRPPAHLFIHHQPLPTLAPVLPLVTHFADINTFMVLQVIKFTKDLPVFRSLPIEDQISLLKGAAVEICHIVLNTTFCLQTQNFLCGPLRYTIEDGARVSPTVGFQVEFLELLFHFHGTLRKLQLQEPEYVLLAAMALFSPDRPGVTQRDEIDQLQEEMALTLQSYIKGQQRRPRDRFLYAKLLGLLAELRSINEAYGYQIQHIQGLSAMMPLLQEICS

For the compound `CC(=O)CC(C)C`, the compound was called inactive in assay [1], in assay [2], in assay [3], in [4], in assay [5] and in assay [6]. Moreover, the outcome in [7], in assay [8], in assay [9], in [10], in assay [11] and in assay [12] was inactive. The compound was called inactive in assay [13] and in assay [14].

As usually defined, the AC50 is the concentration giving half of the maximal activity seen. On to `O=C(O)CCC(F)(F)C(F)(F)C(F)(F)C(F)(F)C(F)(F)F`, for which the call in assay [1], in assay [2], in assay [3], in [15], in [5] and in assay [6] was inactive. Moreover, the compound was called inactive in [16], in assay [8], in assay [9], in assay [10], in assay [11] and in assay [12]. Moreover, the compound was called inactive in assay [17], in assay [18], in assay [13] and in [14]. Further, in assay [15], the AC50 was 118 µM (active).

Turning to `O=P(O)(O)CCC(F)(F)C(F)(F)C(F)(F)C(F)(F)C(F)(F)C(F)(F)F`, the compound was classed as inactive in assay [1], in assay [2], in assay [3], in assay [15], in assay [5] and in assay [6]. For the same compound, the call in assay [19], in [7], in [16], in assay [8], in [9] and in assay [11] was inactive. Moreover, the call in assay [12], in assay [17], in assay [13] and in [14] was inactive.

For `C=CC(=O)OCCN(CC)CC`, the outcome in assay [1], in [2], in assay [4], in [19], in assay [7] and in assay [8] was inactive. The compound was classed as inactive in [9], in assay [10], in assay [11], in [17], in [13] and in assay [14]. Also, the AC50 in [3] is 62.9 µM (active); in assay [6], 29 µM (active).

`FC(F)(F)C1(F)C(F)(F)C(F)(F)C(F)(F)C1(F)F`: the compound was called inactive in [1], in assay [2], in assay [3], in [15], in [5] and in assay [6]. For the same compound, the compound was classed as inactive in assay [7], in [16], in assay [8], in [17], in assay [13] and in [14].

As to `CCC(C)c1nccnc1OC` (stereo unspecified), the compound was classed as inactive in [1], in assay [2], in [3], in assay [4], in [5] and in assay [6]. Moreover, the call in [19], in assay [7], in [16], in [9], in assay [10] and in assay [12] was inactive. Further, the compound was classed as inactive in [17], in assay [13] and in assay [14].

For `FC(F)(F)C1(F)C(F)(F)C(F)(F)C(F)(F)C(F)(C(F)(F)F)C1(F)F` (stereo unspecified), the result in assay [1], in [2], in [3], in assay [15], in [5] and in assay [6] was inactive. Also, the compound was called inactive in assay [7], in assay [16], in [8], in assay [12], in [17] and in assay [13]. In assay [14], the compound was classed as inactive.
